# Source: PubChem BioAssay (National Center for Advancing Translational Sciences (NCATS))
# DT40 TDP1 no CPT – qHTS for Inhibitors of human tyrosyl-DNA phosphodiesterase 1 (TDP1): qHTS in cells in absence of CPT; DT40 Tdp1-/- hTDP1 cells, no CPT, ATP luminescence, 48 h; Potency, µM (top dose mostly 46.2 µM), inactives show top-dose activity change, negative = growth inhibition, actives largely listed as inhibitors; 420,000 tested, 15% active; further: on the % scale 0 is the no-effect control and ±100 the full control effect; nearly all actives have a fitted effect of over 55% in size
#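 Compound effects on proliferation are scored in DT40 Tdp1-/-;hTDP1 cells in the absence of CPT. ATP levels (CellTiter-Glo luminescence) are recorded after a ≥48 hr, 37 °C incubation.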
# TGFb SMAD3 inh – TGF-b pathway inhibition; AID 588855; HepG2 CAGA-GFP TGF-b/SMAD3 reporter, GFP fluorescence, 18 h; TGF-beta stimulated, 500 pg/mL final; Potency, µM (top dose mostly 46.1 µM), for inactives: at the highest dose activity, negative = inhibition, actives largely listed as inhibitors; 410,000 tested, 1.2% active; further: on the % scale 0 is the no-effect control and ±100 the full control effect; nearly all actives have a fitted effect of over 65% in size
#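 Inhibition of TGF-beta-driven CAGA-GFP reporter expression in HEPG2 cells is measured by cellular GFP fluorescence after 18 h stimulation with 500 pg/mL recombinant TGF-beta in 1% FBS medium at 37 degrees C.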
# ATXN2 expr inh – reduces ATXN2 reporter expression in HEK-293 cells. HEK-293 ATXN2-luciferase reporter, luminescence, 24 h. Potency, µM (top dose mostly 57 µM), for inactives: top-dose activity change, negative = inhibition, most hits filed as inhibitors. 360,000 tested, 0.72% active; further: on the % scale 0 is the no-effect control and ±100 the full control effect; nearly all actives have a fitted effect of over 55% in size
#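 qHTS (up to 57 uM final) was run with 24 h compound exposure of reporter cells at 37 °C. Each well was multiplexed: SteadyGlo luminescence measured ATXN2-luciferase expression after a fluorogenic Gly-Phe-AFC viability readout (25 uM final).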
# HepG2 viability – counter-screen for TGF-b inhibitors: cytotoxicity in HepG2 cells; 410,000 tested, 0.76% active; HepG2 CAGA-GFP viability, ATP luminescence, 18 h; AID 588856; Potency, µM (top dose mostly 46.1 µM), inactives show top-dose activity change, negative = cytotoxicity, most hits filed as cytotoxic
#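 CellTiter-Glo luminescence gave cytotoxicity after 18 hours at 37 degrees C. The cells were HepG2 CAGA-GFP in 1% FBS DMEM, stimulated with 500 pg/mL TGF-beta after compound addition. %Activity was normalised to no-cell wells (complete cell-killing) and DMSO (no toxicity), and curves were fitted and classified.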
# S2 tox – viability counter-screen for ATXN expression inhibitors; AID 651635; S2 cells (HEK-293 line with an ATXN2-luciferase reporter) viability, CellTiter-Fluor protease fluorescence, 24 h; 400,000 tested, 0.49% active; Potency, µM (series often up to 56.7 µM), hits mostly cytotoxic; further: nearly all actives have a fitted effect of over 40% in size
# DT40 TDP1 CPT – DT40-hTDP1 cell growth loss with CPT | chicken DT40 Tdp1-/-;hTDP1 cells + 20 nM CPT, ATP luminescence, 48 h | 420,000 tested, 12% active | Potency, µM (doses to about 46.2 µM), for the others: at the highest dose activity change, negative = growth inhibition, hits mostly inhibitors | AID 686979; further: on the % scale 0 is the no-effect control and ±100 the full control effect; nearly all actives have a fitted effect of over 55% in size
#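 Chicken DT40 Tdp1-/- cells stably complemented with human TDP1 were seeded at 400 cells/well in medium containing 20 nM camptothecin, exposed to pin-transferred compounds, and grown at 37 °C for at least 48 hr. Viability was read as ATP luminescence.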
# The depositor's hits bear a star; i = inactive; ? = inconclusive; . = not tested or not shown; [ ] = another dose, or the depositor's remark. The list is not random: actives were taken first. Their share in the collection is about 17%. The call rests on the fitted dose curve; in most records, active means well fitted curve in the direction sought with a large enough effect; inconclusive means small, poorly fitted or top-dose-only effect, or another doubt; inactive means no such curve, though single readings can be large; an effect the other way counts as inactive or inconclusive. Potency means the concentration at half of the fitted maximal effect.
SMILES,DT40 TDP1 no CPT,TGFb SMAD3 inh,ATXN2 expr inh,HepG2 viability,S2 tox,DT40 TDP1 CPT
Cc1ccc(S(=O)(=O)NCc2cccc([N+](=O)[O-])c2)cc1,?,0%,.,-18%,i,-20%
COCCN1C(=O)c2oc3cc(C)cc(C)c3c(=O)c2C1c1cccc(O)c1 (centres undefined),-20%,-12%,1%,-22%,i,5%
COc1ccc(C)cc1NC(=O)N(C(C)C)C1CCN(C(C)=O)CC1,1%,-31%,.,9%,.,18%
CNC(=O)c1c(NC(=O)CS(=O)(=O)c2ccc(Cl)cc2)sc(C)c1C,?,?,-7%,-17%,i,9.2µM*
CCC1CCCCN1CCCNC(=O)Cn1cc2c(n1)-c1c(oc(C(=O)N3CCCC3)c1C)CC2 (centres undefined),8%,3%,-17%,25%,i,2%
O=C(c1ccco1)N1CCN(c2ncnc3scc(-c4ccccc4)c23)CC1,16µM*,0%,-11%,-28%,i,16µM*
Cc1cc(Nc2cccc(F)c2)nc(-c2ccccc2O)n1,?,?,-19%,11µM*,i,?
COc1c(Cl)cc(Cl)cc1C(=O)Nc1ccc(CN2CCOCC2)cc1,?,-14%,0%,-17%,i,16µM*
CCOc1ccc(-c2cn3c(n2)sc2cc(C(=O)NC(C)C45CC6CC(CC(C6)C4)C5)ccc23)cc1 (centres undefined),?,-14%,.,-30%,.,?
Cc1ncoc1C(=O)NC1CCCc2c1cnn2-c1ccc(C(C)(C)C)cc1 (centres undefined),7.3µM*,?,?,-28%,i,7.3µM*
Cc1ccc(CNc2ccc3cc(S(=O)(=O)N4CCCCC4)ccc3n2)cc1,10µM*,-47%,.,-7%,.,10µM*
COc1cc(/C=C(\C#N)c2nc3ccccc3[nH]2)cc(Cl)c1OCc1ccccc1Cl,18µM*,-2%,1%,-20%,.,7.3µM*
COc1ccc(C)cc1NC(=O)Cn1c(=O)oc2cc(S(=O)(=O)N3CCCCCC3)ccc21,12µM*,-7%,.,-5%,.,16µM*
O=C(c1ccccc1)N1CCC(=O)N(C(CO)Cc2ccccc2)CC1 (centres undefined),-9%,17%,-3%,13%,i,-8%
CCOC(=O)C(NC(C)=O)(NC(C)C)C(F)(F)F (centres undefined),-12%,1%,.,0%,i,-10%
C=CCNC(=O)Cn1nnc(-c2ccc(-c3ccc(OC)cc3)cc2)n1,1%,-15%,-11%,-77%,i,0%
CC(=O)c1ccc(N2CCN(C(=O)c3cccc(Oc4ccccc4)c3)CC2)cc1,18µM*,?,1%,-8%,?,16µM*
O=C(/C=C\c1ccccc1OC(=O)c1ccccc1F)c1cc2ccccc2o1,15µM*,14µM*,55%,-44%,i,8.2µM*
COC(c1ccccc1)c1nnc(CCC(=O)N2CCN(C3CCCC3)CC2)o1 (centres undefined),5%,0%,3%,-49%,i,20%
O=C(NCc1ccccc1)C(C1CC1)n1c(CSCCOc2ccccc2)nc2ccccc21 (centres undefined),16µM*,.,.,.,.,?
CC[C@@H]1[C@H]2CCCC(=O)N3CC[C@@H](C[C@@H]1OC(=O)Nc1ccc4c(c1)OCO4)[C@@H]23,?,-23%,.,-15%,.,?
CCN(Cc1ccccc1)c1ccc(/C=N/N=C(N)N)cc1,13µM*,?,?,-81%,?,10µM*
Cc1nc(-c2ccncc2)nc(NCCNc2ccc(C(F)(F)F)cn2)c1Cl,?,-6%,23%,-5%,i,-7%
CN(C)CCNc1nc2sc3c(c2c(=O)n1Cc1ccccc1)CCCCC3,?,3%,?,-18%,?,?
Cc1ccc(NC(=O)COC(=O)c2ccccc2F)cc1S(=O)(=O)N1CCCCC1,1%,0%,4%,6%,i,4%
SMILES,DT40 TDP1 no CPT,TGFb SMAD3 inh,ATXN2 expr inh,HepG2 viability,S2 tox,DT40 TDP1 CPT
CC(C)(C)c1ccc(C2C(C(=O)c3ccco3)=C(O)C(=O)N2CC2CCCO2)cc1 (centres undefined),18µM*,-3%,0%,11%,i,?
COc1ccc(NC(=O)CN2C(=O)NC(C)(c3ccc4c(c3)OCO4)C2=O)cc1S(N)(=O)=O (centres undefined),0%,15%,-3%,-2%,i,20%
CN(c1ccccc1)S(=O)(=O)c1cccc(NC(=O)c2ccncc2)c1,8.2µM*,?,.,0%,?,6.5µM*
O=C(O)c1cccc(S(=O)(=O)Nc2ccc(N3CCCCC3)cc2)c1,7%,3%,4%,6%,i,-22%
COc1ccc(OC)c(C2=NOC(C(=O)N3CCN(c4ccccc4)CC3)C2)c1 (centres undefined),?,-7%,-7%,-15%,i,?
O=C(c1ccc(C(F)(F)F)cc1)N1CCC(=O)N(C(COCc2ccccc2)Cc2ccccc2)CC1 (centres undefined),21µM*,?,?,17%,?,21µM*
CCN(CC)S(=O)(=O)c1cccc(C(=O)NCC2CCCCC2)c1,21µM*,4%,-17%,-1%,i,?
OCCNc1nc(Nc2ccc(Cl)cc2)nc(N2CCCC2)n1,.,-2%,-25%,-10%,i,.
O=C(Nc1ccc(CN2CCCCC2)cc1)Nc1ccc(Br)cc1Cl,16µM*,26%,14µM*,0%,?,18µM*
O=C(CCl)c1ccc2c(c1)CCN2C(=O)C1CCCCC1,1.6µM*,?,8%[11.3 µM],-25%,?,1.3µM*
COc1ccccc1NS(=O)(=O)c1cc(NC(=O)c2[nH]c(C)c(C(C)=O)c2C)ccc1N1CCOCC1,2.9µM*,-16%,47%,-13%,i,7.3µM*
COCCCNC(=O)CC1C[C@H](C(=O)N2CCOCC2)[C@@]2(C)c3[nH]c4ccc(OC)cc4c3CCN2C1=O (some centres undefined),-4%,-8%,5%,-10%,i,?
COc1ccccc1NS(=O)(=O)c1cc(C(=O)N2CC(C)CC(C)C2)ccc1C (centres undefined),21µM*,3%,-12%,4%,i,?
COC(=O)NCc1c(C)nn(-c2ccccc2)c1-n1cccc1,?,15%,1%,-2%,i,-8%
C[C@H](CO)N1C[C@H](C)[C@@H](CN(C)Cc2ccccc2)Oc2c(NS(=O)(=O)c3cn(C)cn3)cccc2C1=O,?,-5%,-1%,-15%,i,?
